In PubChem BioAssay (Tox21) one finds Potency data, which are given here for 39 compounds.

Where “and” joins values, the source holds several entries; their conditions need not be identical. Equal values may be shown once. Results filed as inconclusive are left out. A call without a number means that no potency is given here. More than one record can exist for a structure, and the calls need not agree. Calls of active or inactive are those of the source. Unless noted, the call rests on the fitted dose curve; in most records, active means well fitted cell-killing curve with a large enough effect in the repeat runs; inconclusive means weak or mixed curves, or effect the other way; inactive means flat fitted curve, though single readings scatter.
Potency means the concentration at half of the fitted maximal effect.

Chain of Peroxisome proliferator-activated receptor gamma (Homo sapiens) (P37231 whole entry, looked up): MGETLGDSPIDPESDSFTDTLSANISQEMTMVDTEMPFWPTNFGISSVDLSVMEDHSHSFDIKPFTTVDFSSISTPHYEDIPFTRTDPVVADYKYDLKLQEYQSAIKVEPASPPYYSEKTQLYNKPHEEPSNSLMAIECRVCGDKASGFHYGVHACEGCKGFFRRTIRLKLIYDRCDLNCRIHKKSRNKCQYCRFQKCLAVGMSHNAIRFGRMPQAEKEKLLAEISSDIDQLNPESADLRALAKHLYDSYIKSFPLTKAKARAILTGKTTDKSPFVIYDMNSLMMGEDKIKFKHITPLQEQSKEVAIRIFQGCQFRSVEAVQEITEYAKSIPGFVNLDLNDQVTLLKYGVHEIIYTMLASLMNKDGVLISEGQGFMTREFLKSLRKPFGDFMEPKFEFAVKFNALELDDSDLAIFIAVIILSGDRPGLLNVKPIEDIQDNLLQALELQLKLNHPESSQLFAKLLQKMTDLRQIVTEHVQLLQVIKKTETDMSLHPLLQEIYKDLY

Tested on in one assay: not listed separately
The experiment in a line: qHTS assay to identify small molecule that activate the aryl hydrocarbon receptor (AhR) signaling pathway - cell viability counter screen (AID 743086). Further: nearly all actives have a fitted effect of over 45% in size. As to conditions: HepG2-AhR-luc viability, CellTiter-Fluor, 24 h; series mostly up to 70.3 µM. In a few lines: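 HepG2-AhR-luc (HG2L7.5c1) cells, 4000/well, treated 24 h at 37 C with compound; viability measured as CellTiter-Fluor fluorescence after 30 min in the same wells as the luciferase read.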
For the compound `CCCCOCCOCCO`, the Potency entry was “inactive”.
Still for that read-out and setting: then `CC(C)(C)NC(=O)[C@H]1CC[C@H]2[C@@H]3CC[C@H]4NC(=O)C=C[C@]4(C)[C@H]3CC[C@]12C`, with “inactive”.
As to `O=c1oc(=O)c2cc3c(=O)oc(=O)c3cc12`, the Potency result was “inactive”.
Regarding `CN1C(C(=O)Nc2ccccn2)=C(O)c2ccccc2S1(=O)=O`, the Potency entry is “inactive”.
Consider `OCCO`, for which the Potency entry is “inactive”.
On the same count and under the same terms, in the case of `CC(CCC(=O)O)(c1ccc(O)cc1)c1ccc(O)cc1` it was “inactive”.
Consider `COc1ccc(OC)c(C(O)CNC(=O)CN)c1` (stereo not drawn), for which the Potency entry is “inactive”.
As to `CCCc1c(OCCCCc2nn[nH]n2)ccc(C(C)=O)c1O`, the Potency entry was “inactive”.
With `O=[N+]([O-])c1ccc2c(c1)Cc1ccccc1-2`, the Potency entry was “inactive”.
Regarding `CC1=CCC(C(C)(C)O)CC1` (stereo not drawn), the Potency result is “inactive”.
In the case of `CC(C)Oc1ccc2c(=O)c(-c3ccccc3)coc2c1`, the Potency result is “inactive”.
For the compound `O=C1c2cccc(O)c2C(=O)c2c(O)cccc21`, the Potency entry was “inactive”.
On to `CC(C)=CCC/C(C)=C\CO`, for which the Potency result is “inactive”.
On to `Cc1c(OCC(F)(F)F)ccnc1CS(=O)c1nc2ccccc2[nH]1` (stereo not drawn), for which the Potency entry is “inactive”.
On to `C[Si](C)(C)O[Si](C)(C)C`, for which the Potency entry is “inactive”.
Regarding `CC(=O)O[C@]1(C(C)=O)CC[C@H]2[C@@H]3C=C(Cl)C4=CC(=O)[C@@H]5C[C@@H]5[C@]4(C)[C@H]3CC[C@@]21C`, the Potency result was “inactive”.
Take `O=CCc1ccccc1`: the Potency entry is “inactive”.
As for `c1ccc2sc(SSN3CCOCC3)nc2c1`, the Potency result is “inactive”.
Still for that read-out and setting: in the case of `c1cc(-c2ccncc2)ccn1` it was “inactive”; in that of `CC(C)=CCCC(C)CCO` (stereo not drawn), “inactive”; in that of `CCCC(=O)O`, “inactive”.
As to `c1ccc2cc(Nc3ccc(Nc4ccc5ccccc5c4)cc3)ccc2c1`, the Potency result is “inactive”.
Turning to `CCCCC(CC)COC(=O)c1ccc(N(C)C)cc1` (stereo not drawn), the Potency entry was “inactive”.
In the case of `CC(=O)c1ccccn1`, the Potency entry is “inactive”.
Turning to `CCCCCCCCCCCO`, the Potency entry was “inactive”.
In the case of `CC(C)OC=O`, the Potency result was “inactive”.
`COc1ccccc1/C=C/C=O`: the Potency entry is “inactive”.
`C#C[C@]1(O)CC[C@H]2[C@@H]3CCC4=Cc5oncc5C[C@]4(C)[C@H]3CC[C@@]21C`: the Potency entry is “inactive”.
Same read-out and setting: then `O=C(O)c1ccccc1Nc1cccc(C(F)(F)F)c1`, with “inactive”; and `O=CCCCC=O`, with “inactive”; and `O=C(c1ccccc1)c1ccccc1O`, with “inactive”.
On the same count and under the same terms, in the case of `CCOCCOCCO` it was “inactive”; in that of `Nc1ccccc1N`, 19.8 µM (active).
For the compound `COc1ccc(C(=O)CC(=O)c2ccc(C(C)(C)C)cc2)cc1`, the Potency result was “inactive”.
Take `C[C@]12CC[C@H]3[C@@H](CCC4=CC(=O)CC[C@@]43C)[C@@H]1CC[C@@H]2C(=O)CO`: the Potency entry was “inactive”.
On the same count and under the same terms, in the case of `CNCCCC12CCC(c3ccccc31)c1ccccc12` it was “inactive and 61.1 µM (active)”; in that of `Nc1ccc(S(=O)(=O)Nc2cnc3ccccc3n2)cc1`, “inactive”.
As to `Cc1ncc[nH]1`, the Potency result is “inactive”.
As for `Brc1cc(Oc2cc(Br)c(Br)c(Br)c2Br)c(Br)c(Br)c1Br`, the Potency entry was “inactive”.

In another assay the target is Peroxisome proliferator-activated receptor gamma (Homo sapiens) (UniProt P37231). Description: qHTS assay to identify small molecule agonists of the peroxisome proliferator-activated receptor gamma (PPARg) signaling pathway (AID 743094; active means well fitted activation curve with a large enough effect in the signal ratio in the repeat runs, not every such curve was filed as active; the % refers to the signal ratio). As to conditions: HEK293H PPARg-UAS-bla, beta-lactamase FRET ratio, 17 h; series mostly up to 57 µM. In a few lines:
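Quantitative HTS agonist mode: stable HEK293H line with UAS-beta-lactamase reporter under PPARg control, 17 h compound exposure at 37C, fluorescence after 1 h FRET substrate loading at room temperature.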
Take `CCCCOCCOCCO`: the Potency entry is “inactive”.
For the compound `CC(C)(C)NC(=O)[C@H]1CC[C@H]2[C@@H]3CC[C@H]4NC(=O)C=C[C@]4(C)[C@H]3CC[C@]12C`, the Potency entry was “inactive”.
For `O=c1oc(=O)c2cc3c(=O)oc(=O)c3cc12`, the Potency entry is “inactive”.
In the case of `CN1C(C(=O)Nc2ccccn2)=C(O)c2ccccc2S1(=O)=O`, the Potency result was “inactive”.
As to `OCCO`, the Potency entry was “inactive”.
Still for that read-out and setting: then `CC(CCC(=O)O)(c1ccc(O)cc1)c1ccc(O)cc1`, with “inactive”; and `COc1ccc(OC)c(C(O)CNC(=O)CN)c1` (stereo not drawn), with “inactive”; and `CCCc1c(OCCCCc2nn[nH]n2)ccc(C(C)=O)c1O`, with 2.19 µM (active).
In the case of `O=[N+]([O-])c1ccc2c(c1)Cc1ccccc1-2`, the Potency result is “inactive”.
For `CC1=CCC(C(C)(C)O)CC1` (stereo not drawn), the Potency result was “inactive”.
As to `CC(C)Oc1ccc2c(=O)c(-c3ccccc3)coc2c1`, the Potency entry is “inactive”.
As to `O=C1c2cccc(O)c2C(=O)c2c(O)cccc21`, the Potency result was “inactive”.
As to `CC(C)=CCC/C(C)=C\CO`, the Potency entry is “inactive”.
For `Cc1c(OCC(F)(F)F)ccnc1CS(=O)c1nc2ccccc2[nH]1` (stereo not drawn), the Potency result was “inactive”.
On to `C[Si](C)(C)O[Si](C)(C)C`, for which the Potency entry is “inactive”.
On the same count and under the same terms, in the case of `CC(=O)O[C@]1(C(C)=O)CC[C@H]2[C@@H]3C=C(Cl)C4=CC(=O)[C@@H]5C[C@@H]5[C@]4(C)[C@H]3CC[C@@]21C` it was “inactive”; in that of `O=CCc1ccccc1`, “inactive”; in that of `c1ccc2sc(SSN3CCOCC3)nc2c1`, 5.48 µM (active).
The same measure, in the same setting: in the case of `c1cc(-c2ccncc2)ccn1` it was “inactive”; in that of `CC(C)=CCCC(C)CCO` (stereo not drawn), “inactive”.
Same read-out and setting: then `CCCC(=O)O`, with “inactive”; and `c1ccc2cc(Nc3ccc(Nc4ccc5ccccc5c4)cc3)ccc2c1`, with 22 µM (active); and `CCCCC(CC)COC(=O)c1ccc(N(C)C)cc1` (stereo not drawn), with “inactive”.
`CC(=O)c1ccccn1`: the Potency result was “inactive”.
On the same count and under the same terms, then `CCCCCCCCCCCO`, with “inactive”; and `CC(C)OC=O`, with “inactive”; and `COc1ccccc1/C=C/C=O`, with “inactive”.
Turning to `C#C[C@]1(O)CC[C@H]2[C@@H]3CCC4=Cc5oncc5C[C@]4(C)[C@H]3CC[C@@]21C`, the Potency result is “inactive”.
Turning to `O=C(O)c1ccccc1Nc1cccc(C(F)(F)F)c1`, the Potency result was “inactive”.
`O=CCCCC=O`: the Potency entry is “inactive and 53 µM (active)”.
Turning to `O=C(c1ccccc1)c1ccccc1O`, the Potency entry is “inactive”.
On to `CCOCCOCCO`, for which the Potency entry is “inactive”.
Regarding `Nc1ccccc1N`, the Potency entry was “inactive”.
In the case of `COc1ccc(C(=O)CC(=O)c2ccc(C(C)(C)C)cc2)cc1`, the Potency entry was “inactive”.
In the case of `C[C@]12CC[C@H]3[C@@H](CCC4=CC(=O)CC[C@@]43C)[C@@H]1CC[C@@H]2C(=O)CO`, the Potency result was “inactive”.
The same measure, in the same setting: in the case of `CNCCCC12CCC(c3ccccc31)c1ccccc12` it was “inactive”; in that of `Nc1ccc(S(=O)(=O)Nc2cnc3ccccc3n2)cc1`, “inactive”.
Turning to `Cc1ncc[nH]1`, the Potency result was “inactive”.
Regarding `Brc1cc(Oc2cc(Br)c(Br)c(Br)c2Br)c(Br)c(Br)c1Br`, the Potency entry was “inactive”.
